Most compounds without a hit are left out; they make up all but 4.3% or so of the library.
BoNT-F LC inh: BoNT/F light chain protease inhibitors, primary screen, biochemical, flow cytometry, MLPCN library | Botulinum neurotoxin type F light chain protease (Clostridium botulinum) | Multiplex microsphere protease cleavage assay | inhibition, % at 10 µM | 360,000 tested, 0.22% active | AID 588497, 2011; in the data active = inhibition above about 35%, passing the limit was not always enough; inconclusive = no clear call, values can overlap the other calls
BoNT A protease: BoNT/A light chain protease inhibitors, primary screen, biochemical, flow cytometry, MLPCN library | 360,000 tested, 0.17% active | multiplex microsphere protease substrate cleavage | Botulinum neurotoxin type A light chain protease (Clostridium botulinum A str. ATCC 3502) | AID 588499, 2011 | inhibition, % at 10 µM
MazF activator: activators of E. coli MazEF toxin-antitoxin RNase, primary screen, biochemical, fluorescence, uHTS | Endoribonuclease toxin MazF (Escherichia coli (strain K12)), P0AE70 | FAM/BHQ RNA-DNA oligo cleavage fluorescence, 5 h | activation, % at 20 µM | 350,000 tested, 0.32% active | AID 504720, 2011; in the data active = activation above about 50%
Target sequence (P0AE70 whole entry, looked up): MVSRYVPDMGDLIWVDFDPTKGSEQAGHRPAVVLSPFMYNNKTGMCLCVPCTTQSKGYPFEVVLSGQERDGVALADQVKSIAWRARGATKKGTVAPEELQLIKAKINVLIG
Autofluor counter: counter-screen for toxin protease inhibitors: compound fluorescence; fluorescence intensity (test concentration not listed); 360,000 tested, 3.1% active; AID 624483; compound autofluorescence counterscreen, microsphere flow cytometry; stronger effect = higher value; in the data active = fluorescence intensity above about 16000; inconclusive = no clear call, values can overlap the other calls
Anthrax LF inh2: Bacillus anthracis LF protease inhibitors, primary screen, biochemical, multiplex microsphere, MLPCN library; Lethal factor (Bacillus anthracis), P15917; inhibition, % at 10 µM; multiplex microsphere protease cleavage assay; 360,000 tested, 0.12% active
PfHsp40 yeast: rescue of yeast from PfHsp40 toxicity, primary screen, S. cerevisiae, ATP luminescence; S. cerevisiae expressing PfHsp40, growth rescue; growth rescue, % at 12.5 µM; 340,000 tested, 0.68% active; AID 504582, 2011; in the data active = growth rescue above about 28%, passing the limit was not always enough; inconclusive = no clear call, values can overlap the other calls;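 note: yeast W303a lacking pdr1 and pdr3 grown in galactose medium; growth measured after three days at 30 °C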
Numbers stand for hits; . = inactive; ? = inconclusive; / = no result shown. Cut-off read from the data, not from the text of the source, unless noted: active = inhibition above about 30%; inconclusive = no clear call, values can overlap the other calls; inactive = below that.

SMILES | BoNT-F LC inh | BoNT A protease | MazF activator | Autofluor counter | Anthrax LF inh2 | PfHsp40 yeast
Cc1ccc(SC2=C(N(C)C)C(=O)c3ccccc3C2=O)cc1 | . | . | . | . | . | .
COCC(=O)Nc1ccccc1C(=O)Nc1ccc(OC)cc1 | . | . | . | 22328 | . | .
COc1ccccc1C(=O)NC(=S)/C=C1/N(C)c2ccccc2C1(C)C | . | 49 | . | . | . | .
CCN1CCN(C(C)C(=O)NC2CCCCC2)CC1 (stereo unspecified) | . | . | . | ? | . | .
Cc1cc(NS(=O)(=O)c2ccc(NC(=O)Cc3ccc([N+](=O)[O-])cc3)cc2)nc(C)n1 | . | . | . | . | . | .
O=C(Nc1ccccc1C(=O)O)c1cccc(NS(=O)(=O)c2ccc(Br)cc2)c1 | . | . | . | . | . | .
CCCCCCCCCCCCN1[C@@H](CC(=O)O)c2cc(F)ccc2S1(=O)=O | . | . | . | . | . | 49
CCc1ccc(NC(=O)CS(=O)CC(=O)Nc2ccc(N3CCOCC3)cc2)cc1 (stereo unspecified) | . | . | . | . | . | .
Nc1nonc1C(=O)NCCN=Cc1cc(Cc2ccccc2)cc(Br)c1O | . | . | . | 17444 | . | 702
O=C(O)c1cccc2c1NC(C(=O)O)C1CC(Sc3ccccc3[N+](=O)[O-])C(Cl)C21 (stereo unspecified) | ? | ? | . | . | ? | 55
C(=N\Nc1nc(N2CCOCC2)nc(N2CCOCC2)n1)/c1cccnc1 | . | . | . | 22356 | . | .
COC(=O)c1ccc(C(=O)OC)c(=O)[nH]1 | . | . | . | . | . | .
CC(C)[C@H]1C=C(C(=O)O)O[C@@H](OCc2ccc(CO)cc2)C1 | . | . | . | . | . | .
O=C(/C=C/c1ccccc1)c1cc(Br)ccc(=O)c1O | . | . | . | . | . | 332
CCOC(=O)C1=C(O)CSC1=Nc1ccccc1 | / | / | . | / | / | .
Cc1ccccc1NC(C)C(=O)N/N=C/c1ccccc1OCc1cccc(Br)c1 (stereo unspecified) | / | / | . | / | / | 35.2
Cc1ccc2cc(C(c3nnnn3C3CCCC3)N3CCOCC3)c(=O)[nH]c2c1C (stereo unspecified) | . | . | . | . | . | .
CCN1CCC(NC(=O)c2cc(OC)c(OC)cc2OC)CC1 | . | ? | . | 21698 | . | .
CC1CCCCC12NC(=O)N(CC(=O)Nc1cccnc1)C2=O (stereo unspecified) | . | . | . | . | . | /
COc1cccc(CNC(=O)COC(=O)c2ccc(Cl)s2)c1 | . | . | . | . | . | .
COC(=O)CCC(=O)Nc1ccc(Cl)c(Cl)c1 | . | . | . | . | . | .
COc1ccc(NC(=O)CSc2ccccn2)cc1OC | . | . | . | . | . | .
Cc1c(OCC(=O)NCc2ccncc2)ccc2c3c(c(=O)oc12)CCCC3 | . | . | 53 | . | . | .
C=C(C)CSc1nnc([C@@H](N)Cc2c[nH]c3ccccc23)o1 | . | ? | . | 19997 | . | .
O=c1cnnc(SCCc2ccccc2)[nH]1 | . | . | . | 23384 | . | .
SMILES | BoNT-F LC inh | BoNT A protease | MazF activator | Autofluor counter | Anthrax LF inh2 | PfHsp40 yeast
CC(=O)Nc1ccc(S(=O)(=O)Nc2nc3ccccc3nc2Nc2cccc(S(N)(=O)=O)c2)cc1 | . | . | . | . | . | .
O=C1c2ccccc2S(=O)(=O)c2cc(C(=O)N3CCC(C(=O)N4CCCCC4)CC3)ccc21 | / | / | . | / | / | /
CCN(CC)C(=O)CSc1nnc(CCN)o1 | . | . | . | 23987 | . | .
CN(C)c1nc(SCc2ccccc2Cl)nc2c1CCCC2 | . | . | . | . | . | 155
CCCNC(=O)CSc1nc(-c2cccs2)cc(C(F)(F)F)n1 | . | . | . | . | . | .
O=C(C1CCC(=O)N1Cc1ccccc1Cl)N1CCC2(CC1)OCCO2 (stereo unspecified) | . | . | . | 20370 | . | .
CCn1c(SC/C=C/c2ccccc2)nnc1-c1cccs1 | . | . | . | 20863 | . | .
Cc1c(C(=O)NCc2ccc3c(c2)OCO3)oc2ccccc12 | . | . | . | 20346 | . | .
CCNC(=S)Nc1cccc(F)c1C | . | . | . | . | . | .
CC(=O)Oc1cccc2c1C(=O)c1c(OC(C)=O)cc(C(=O)O)cc1C2=O | . | . | 257 | . | . | .
Cc1onc(-c2ccccc2Cl)c1C(=O)NCCn1c(C)cc2ccccc21 | . | 59 | . | . | . | .
CCc1nccn1S(=O)(=O)c1cc(OC)ccc1OC | . | . | . | . | . | .
Cc1ccc(C(=O)C(OC(=O)CCC(=O)Nc2cccc(C)c2)c2ccccc2)cc1 (stereo unspecified) | . | . | . | . | . | .
N#CC1=C(SCc2ccccc2)NC(=O)CC1c1ccco1 (stereo unspecified) | . | . | . | 20548 | . | .
CCN(CC)S(=O)(=O)c1ccc2oc(C(=O)Nc3ccc(OC)cc3OC)c(C)c2c1 | . | . | . | 24222 | . | .
Brc1cc(Br)c2nc(-c3ccc(N4CCOCC4)cc3)ccc2c1 | . | ? | . | 19443 | . | .
CCc1nc(SCc2ccc(OC)cc2)n[nH]1 | . | . | . | . | . | .
CC1=C(C(=O)Nc2cc(C)ccc2C)C(c2cccs2)NC(=S)N1 (stereo unspecified) | . | . | . | 21275 | . | .
O=C(CCSCc1ccccc1Cl)N1CCN(c2cccc(Cl)c2)CC1 | . | . | . | 22753 | . | .
COc1ccccc1C(=O)N1CCN(C(=O)[C@H]2O[C@@H](n3cnc4c(N)ncnc43)[C@H](O)[C@@H]2O)CC1 | . | . | / | . | . | /
CCN(CC)S(=O)(=O)c1ccc(C(=O)OCC(=O)N2CCOCC2)cc1 | . | . | . | . | . | .
COc1ccc(CNCCC2(O)CC(C)N(C)CC2C)cc1OC (stereo unspecified) | ? | . | . | . | . | .
Cc1ccc(CN2CCC(CNC(=O)Nc3ccccc3F)CC2)cc1 | . | . | . | . | . | 54.6

High-throughput results from PubChem BioAssay.
